Assay results reported in PubChem BioAssay (Tox21).
Results filed as inconclusive are left out. Where a call stands in place of a potency, no number is given. Unmarked numbers belong to inactive results. Calls of active or inactive are those of the source. Calls come from the whole dose curve; as a rule, active = well fitted curve in the direction sought with a large enough effect in the repeat runs; inconclusive = weak or mixed curves; inactive = no such curve, though single readings can be large; an effect the other way counts as inactive or inconclusive.

Experiments:
[1] = qHTS assay to identify small molecule agonists of the RXR signaling pathway - cell viability counter screen (AID 1159529); details: RXR-alpha-bla HEK293T viability, CellTiter-Glo, 16 h; series mostly up to 76.8 µM;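 note: HEK 293T cells carrying an RXR-alpha UAS beta-lactamase reporter; nearly all actives have a fitted effect of over 50% in size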
How it was run: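 In this parallel viability measure, GeneBLAzer RXR-alpha HEK 293T cells (2% charcoal-stripped FBS) were given a 5 hr preincubation, treated with compounds 16 hr at 37 C, and read by CellTiter-Glo luminescence.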

[2] = qHTS assay to identify small molecule antagonists of the retinoid acid receptor (RAR) signaling pathway - cell viability counter screen (AID 1159551); details: C3RL4 cells viability, ATP luminescence (CellTiter-Glo), 6 h; series mostly up to 92.4 µM; note: nearly all actives have a fitted effect of over 35% in size
How it was run: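 Viability of C3RL4 cells is quantified from ATP by luminescence after 6 h treatment at 37 C with compounds and 1 uM retinol.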

[3] = qHTS assay to identify small molecule antagonists of the retinoic acid receptor (RAR) signaling pathway (AID 1159552; note: nearly all actives have a fitted effect of over 50% in size); details: C3RL4 RARE luciferase reporter, retinol-stimulated, 6 h; series mostly up to 92.4 µM
How it was run: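 C3RL4 RARE-luc cells, overnight plating; retinol 1 uM final added right after compound; 6 hr 37 C; luciferase read at 30 min RT.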

[4] = qHTS assay to identify small molecule agonists of the retinoic acid receptor (RAR) signaling pathway (AID 1159553); details: C3RL4 RARE luciferase reporter, agonist, 6 h; activation: at 73.3 µM (top of the series); note: potency is the fitted concentration of half-maximal effect
How it was run: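 Compounds dissolved in DMSO were pinned onto C3RL4 cells seeded the previous day, and plates were held 6 hr at 37 C. RARE-driven luciferase output was then read by luminescence.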

[5] = qHTS assay to identify small molecule antagonists of the estrogen related receptor (ERR) signaling pathway from Tox21 library - cell viability counter screen (AID 1224834); details: ERR reporter cells viability, CellTiter-Fluor, 17.5 h; series mostly up to 92.4 µM; note: nearly all actives have a fitted effect of over 30% in size
How it was run: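 In this quantitative HTS format, ERR cells receive compounds in DMSO and are incubated for 17.5 h at 37 C. Live-cell protease activity is then detected with CellTiter-Fluor.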

[6] = biological target: Luciferin 4-monooxygenase (Photinus pyralis) (UniProt P08659); assay: qHTS assay to identify small molecule inhibitors of firefly luciferase (AID 1224835); note: nearly all actives have a fitted effect of over 25% in size; note: potency is the fitted concentration of half-maximal effect; details: purified P. pyralis luciferase, luminescence inhibition; series mostly up to 115 µM
How it was run: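 Biochemical qHTS: compounds run as interplate titrations against purified firefly enzyme, with D-luciferin and ATP each at its KM concentration. Light output recorded by CCD imaging.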

[7] = qHTS assay to identify small molecule agonists of the constitutive androstane receptor (CAR) signaling pathway - cell viability counter screen (AID 1224836); details: HepG2-CYP2B6-hCAR viability, CellTiter-Fluor, 23 h, PK11195 added to every well; series mostly up to 92.4 µM; note: nearly all actives have a fitted effect of over 45% in size
How it was run: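 Using CellTiter-Fluor, viability of HepG2 cells harbouring hCAR and CYP2B6-2.2kb was measured following 23 h incubation with a 15-concentration compound series plus PK11195 (0.75 uM final).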

[8] = qHTS assay to identify small molecule antagonists of the constitutive androstane receptor (CAR) signaling pathway - cell viability counter screen (AID 1224837); details: HepG2-CYP2B6-hCAR viability, CellTiter-Fluor, 23 h, co-treated with 50 nM CITCO; series mostly up to 92.4 µM; note: nearly all actives have a fitted effect of over 45% in size
How it was run: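 In quantitative HTS format, compounds at 15 concentrations were applied to HepG2 cells double-transfected with hCAR and CYP2B6-2.2kb under 50 nM CITCO stimulation; live-cell protease activity was read after 23 hr via CellTiter-Fluor.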

[9] = biological target: Nuclear receptor subfamily 1 group I member 3 (Homo sapiens) (UniProt Q14994); assay: qHTS assay to identify small molecule antagonists of the constitutive androstane receptor (CAR) signaling pathway (AID 1224838); details: HepG2-CYP2B6-hCAR luciferase, CITCO-stimulated, 24 h; series mostly up to 92.4 µM; note: nearly all actives have a fitted effect of over 40% in size
How it was run: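 CITCO-stimulated (50 nM final) HepG2 cells stably transfected with hCAR and CYP2B6-2.2kb luciferase were exposed to compounds at 15 concentrations for 24 h at 37 C/5% CO2. A luciferase reagent was added and luminescence recorded after 30 min.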

[10] = biological target: Nuclear receptor subfamily 1 group I member 3 (Homo sapiens) (UniProt Q14994); assay: qHTS assay to identify small molecule agonists of the constitutive androstane receptor (CAR) signaling pathway (AID 1224839); details: HepG2 hCAR CYP2B6-luciferase, agonist mode, 24 h; series mostly up to 92.4 µM;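 note: HepG2 cells stably carrying human CAR and a CYP2B6 luciferase reporter; nearly all actives have a fitted effect of over 15% in size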
How it was run: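 Double-stable HepG2 cells (hCAR, CYP2B6-2.2kb) seeded 4 h before compound addition. Exposure 24 h with 0.75 uM PK11195 final. Luciferase detected by ONE-Glo.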

Luciferin 4-monooxygenase (Photinus pyralis), sequence (P08659 whole entry, looked up): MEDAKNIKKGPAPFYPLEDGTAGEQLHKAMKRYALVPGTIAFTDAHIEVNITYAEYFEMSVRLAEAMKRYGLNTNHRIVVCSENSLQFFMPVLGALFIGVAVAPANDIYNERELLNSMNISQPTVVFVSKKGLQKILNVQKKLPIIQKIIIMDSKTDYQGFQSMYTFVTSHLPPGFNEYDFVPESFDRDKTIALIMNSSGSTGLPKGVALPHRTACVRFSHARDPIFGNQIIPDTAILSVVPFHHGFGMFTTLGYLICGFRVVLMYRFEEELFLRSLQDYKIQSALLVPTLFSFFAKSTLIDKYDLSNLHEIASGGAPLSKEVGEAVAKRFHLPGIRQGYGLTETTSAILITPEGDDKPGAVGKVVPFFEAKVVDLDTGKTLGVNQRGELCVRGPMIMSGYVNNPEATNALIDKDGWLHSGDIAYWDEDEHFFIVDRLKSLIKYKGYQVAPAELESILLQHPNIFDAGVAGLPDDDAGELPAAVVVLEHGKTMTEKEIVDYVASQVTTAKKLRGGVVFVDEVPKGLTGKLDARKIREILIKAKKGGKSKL
Nuclear receptor subfamily 1 group I member 3 (Homo sapiens), sequence (Q14994 whole entry, looked up): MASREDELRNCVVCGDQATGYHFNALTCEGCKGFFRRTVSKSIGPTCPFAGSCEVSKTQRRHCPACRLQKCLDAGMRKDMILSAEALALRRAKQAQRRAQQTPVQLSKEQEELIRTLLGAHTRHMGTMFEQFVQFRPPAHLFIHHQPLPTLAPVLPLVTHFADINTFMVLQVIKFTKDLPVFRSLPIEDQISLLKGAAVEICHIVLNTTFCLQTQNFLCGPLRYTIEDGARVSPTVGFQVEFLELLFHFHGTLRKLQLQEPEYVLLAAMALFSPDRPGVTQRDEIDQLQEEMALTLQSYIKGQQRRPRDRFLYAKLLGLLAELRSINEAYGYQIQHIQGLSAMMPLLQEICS

Row | SMILES | outcome [1] | outcome [2] | Potency [3] | Potency [4] | Potency [5] | Potency [6] | outcome [7] | Potency [8] | Potency [9] | Potency [10]
1 | CCN(CCC#N)c1ccccc1 | inactive | inactive | inactive | inactive | inactive | inactive | inactive | inactive | inactive | 
2 | CC(Cl)COP(=O)(OCC(C)Cl)OCC(C)Cl (stereo not given) | inactive | inactive | inactive | inactive | inactive | inactive | inactive | inactive | inactive | 
3 | CCN(CCO)c1cccc(C)c1 | inactive | inactive | inactive | inactive | inactive | inactive | inactive | inactive | inactive | 
4 | O=C(O)c1c(Cl)ccc(Cl)c1Cl | inactive | inactive | inactive | inactive | inactive | inactive | inactive | inactive | inactive | 
5 | CCOC(=O)CCCCCCCCC(=O)OCC | inactive | inactive | inactive | inactive | inactive | inactive | inactive | inactive | inactive | inactive
6 | C=CCOc1c(Br)cc(Br)cc1Br | inactive | inactive | inactive | inactive | inactive | inactive | inactive | inactive | inactive | 
7 | Cc1ccccc1C(=O)N1CC/C(=N\OS(=O)(=O)O)c2ccc(Cl)cc21 | inactive | inactive | inactive | inactive | inactive | inactive | inactive | inactive |  | inactive
8 | Cc1nc2n(c(=O)c1CCN1CCC(C(=O)c3ccc(F)cc3)CC1)CCS2 | inactive | inactive | inactive | inactive | inactive | inactive | inactive | inactive |  | 
9 | CO[Si](CCCS)(OC)OC | inactive | inactive | inactive | inactive | inactive | inactive | inactive | inactive |  | 
10 | Cc1ncc([N+](=O)[O-])n1CC(O)CCl (stereo not given) | inactive | inactive | inactive | inactive | inactive | inactive | inactive | inactive | inactive | 
11 | CCC(=O)OCCC(C)CCC=C(C)C (stereo not given) | inactive | inactive | inactive | inactive | inactive | inactive | inactive | inactive | inactive | inactive
12 | CCCCCCCCCCC | inactive | inactive | inactive | inactive | inactive | inactive | inactive | inactive | inactive | 
13 | CC(C)CCCC(C)CC=O (stereo not given) | inactive | inactive | inactive | inactive | inactive | inactive | inactive | inactive |  | 
14 | C=CCOc1cc(Cl)ccc1C(=O)NCCN(CC)CC | inactive | inactive | inactive | inactive | inactive | inactive | inactive | inactive | inactive | 
15 | CC(C)COC(=O)CC(C(=O)OCC(C)C)S(=O)(=O)O (stereo not given) | inactive | inactive | inactive | inactive | inactive | inactive | inactive | inactive | inactive | inactive
16 | C/C=C(\C)C(=O)OCC/C=C\CC | inactive | inactive | inactive | inactive | inactive | 35.6 µM (active) | inactive | inactive |  | inactive
17 | O=C(O)c1ccccc1C(=O)Nc1ccc(S(=O)(=O)Nc2nccs2)cc1 | inactive | inactive | inactive | inactive | inactive | inactive | inactive | inactive | inactive | inactive
18 | NS(=O)(=O)c1cc2c(cc1Cl)NC(CC1CCCC1)NS2(=O)=O (stereo not given) | inactive | inactive | inactive | inactive | inactive | inactive | inactive | inactive |  | inactive
19 | CC(=O)OC(C(=O)c1ccccc1)c1ccccc1 (stereo not given) | inactive | inactive | inactive | inactive | inactive | inactive | inactive | inactive | inactive | 
20 | CCCCC(CC)COC(=O)c1ccccc1 (stereo not given) | inactive | inactive | inactive | inactive | inactive | inactive | inactive | inactive | inactive | inactive
21 | CCOC(=O)CC(CC(=O)OCC)(OC(C)=O)C(=O)OCC | inactive | inactive | inactive | inactive | inactive | inactive | inactive | inactive | inactive | 
22 | Nc1cc(Cl)cc(S(=O)(=O)O)c1O | inactive | inactive | inactive | inactive | inactive | inactive | inactive | inactive | inactive | inactive
23 | O=C(O)c1ccccc1C(=O)OCc1ccccc1 | inactive | inactive | inactive | 48.6 µM (active) | inactive | 39.9 µM (active) | inactive | inactive | inactive | 
